Hits are enriched below; roughly 19% of the tested compounds scored in any of these assays.
DT40 TDP1 CPT: DT40-hTDP1 cell growth loss with CPT; chicken DT40 Tdp1-/-;hTDP1 cells + 20 nM CPT, ATP luminescence, 48 h; Potency, µM (titrated, usually from 46.2 µM), without a hit: at the top dose activity change, negative = growth inhibition, hits mostly inhibitors; 12% of 420,000 active; AID 686979; also: potency is read from the fitted curve at half-maximal effect; nearly all actives have a fitted effect of over 55% in size
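Chicken DT40 Tdp1-/- cells stably complemented with human TDP1 were seeded at 400 cells/well in medium containing 20 nM camptothecin, exposed to pin-transferred compounds, and grown at 37 °C for at least 48 hr. Viability was read as ATP luminescence.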
HT1080NT lethal: kills 2HG-producing HT-1080-NT fibrosarcoma cells | HT-1080-NT fibrosarcoma viability, CellTiter-Glo ATP luminescence, 48 h | Potency, µM (top dose mostly 46.1 µM), without a hit: at the highest dose activity, negative = less viability, actives largely listed as cytotoxic | 1.6% of 360,000 active | AID 686970;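 also: NT is the 2HG producing partner of a matched IDH1 knockdown line; potency is read from the fitted curve at half-maximal effect; 0% = DMSO-treated cells and -100% = media-only wells without cells; nearly all actives have a fitted effect of over 55% in size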
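Compounds were tested in concentration-response format on HT-1080-NT cells for 48 hours at 37 degrees C. Cell viability came from CellTiter-Glo luminescence; curves were classified by r2, response magnitude and activity.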
IL-1B inflam inh: inflammasome signaling inhibition, IL-1 beta readout; THP-1 LPS/ATP IL-1B secretion, AlphaLISA, 16 h; hits give low values; AID 743279; activity change, % at 57.5 µM; 4.7% of 360,000 active; in the data active = activity change below about -50%; inconclusive = mostly about -30% to -49%
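THP-1 cells pretreated 1 hr with compounds (up to 57.5 uM final), then stimulated with LPS (250 ng/mL final) plus ATP (1.25 mM final); secreted IL-1B measured by AlphaLISA after 16 hr, decreased signal indicating inhibition.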
uPA generation: cell surface uPA generation inhibition; cell surface uPA generation assay, qHTS; Potency, µM (series often up to 38.3 µM), for inactives: at the top dose activity change, negative = inhibition, usual class: inhibitors; 0.31% of 330,000 active; AID 540303; active = well fitted inhibition curve with a large enough effect; inconclusive = small, poorly fitted or top-dose-only effect; inactive = no such curve, though single readings can be large or run the other way; tested in mouse RAW 264.7 cells; also: potency is read from the fitted curve at half-maximal effect; nearly all actives have a fitted effect of over 55% in size
TDP1 cell noCPT: qHTS for Inhibitors of human tyrosyl-DNA phosphodiesterase 1 (TDP1): qHTS in cells in absence of CPT; DT40 Tdp1-/- hTDP1 cells, no CPT, ATP luminescence, 48 h; 15% of 420,000 active; Potency, µM (series often up to 46.2 µM), without a hit: at the highest dose activity change, negative = growth inhibition, most hits filed as inhibitors; also: potency is read from the fitted curve at half-maximal effect; nearly all actives have a fitted effect of over 55% in size
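Growth of hTDP1-complemented DT40 Tdp1-knockout cells is measured by ATP luminescence after at least 48 hr compound exposure at 37 °C, with DMSO substituting for the 20 nM CPT used in the parallel screen.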
HT1080 IDH1KD tx: toxicity to HT-1080 IDH1 knockdown cells (counter line); HT-1080 IDH1 knockdown viability, ATP luminescence, 48 h; Potency, µM (doses to about 46.1 µM), for the others: at the top dose activity, negative = toxicity, usual class: cytotoxic; 2% of 360,000 active; AID 686971;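 also: potency is read from the fitted curve at half-maximal effect; 0% = DMSO wells and -100% = cell-free medium wells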
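Assay cells: HT-1080 with IDH1 knockdown, 750 per well, RPMI/5% FBS. Exposure: 48 h at 37 °C following 2 h pre-incubation. Read: CellTiter-Glo luminescence; fitted concentration-response, curve class assigned.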
* = called active by the depositor; i = inactive; ? = inconclusive; nt = no result given; [ ] = remark or other dose. Unless noted, calls follow the shape of the dose curve; as a rule, active = well fitted curve in the direction sought with a large enough effect; inconclusive = small, poorly fitted or top-dose-only effect, or another doubt; inactive = no such curve, though single readings can be large; an effect the other way counts as inactive or inconclusive. Unless noted, % is scaled to controls: 0 for no effect and ±100 for the full control effect.

SMILES	DT40 TDP1 CPT	HT1080NT lethal	IL-1B inflam inh	uPA generation	TDP1 cell noCPT	HT1080 IDH1KD tx
CCCS(=O)(=O)N1CCCC(C(=O)NCCc2cccc(C)c2)C1 (centres undefined)	-8%	0%	-13	13%	-2%	1%
Oc1cccc2c(NC(=S)Nc3ccc(OC(F)F)cc3)cccc12	-59%	-4%	23	0%	18µM*	-3%
C=CCNC(=O)CC1C(=O)NCCN1Cc1ccc(-c2ccccc2)cc1 (centres undefined)	?	-1%	-4	0%	?	-1%
COc1ccc(OC)c(NC(=O)CSc2nnc3ccc(-c4ccccn4)nn23)c1	?	1%	-4	-7%	?	3%
Cc1ncoc1C(=O)N1CCCC(C(=O)Nc2cccc(-c3ccc(F)cc3)c2)C1 (centres undefined)	?	-5%	-9	-11%	18µM*	-2%
CN(NC(=O)NN(C)C(=O)c1ccccc1)C(=O)c1ccccc1	?	5%	3	9%	?	1%
CCOc1ccc2[nH]c(=O)c(CN(Cc3ccco3)C(=O)c3cccc(F)c3)cc2c1	?	5%	2	4%	23µM*	5%
Cc1nn(C)cc1CN1CCOc2ccc(C(C)(O)COc3ccccc3)cc2C1 (centres undefined)	25%[9.04 µM]	nt	nt	nt	-19%	nt
COc1ccccc1N1CCN(C(CNS(=O)(=O)c2ccc(C)cc2)c2cccnc2)CC1 (centres undefined)	?	-4%	-4	4%	7.3µM*	-14%
Cc1ccsc1C(=O)N1CCC1(C)C(=O)NS(=O)(=O)c1ccccc1C(F)(F)F (centres undefined)	3%	?	2	nt	1%	21%
NC(=O)CCS(=O)(=O)c1ccc(Cl)cc1	2%	15%	6	9%	-12%	21%
N#C/C(=C(/O)C(Cl)(Cl)Cl)c1nc2ccccc2[nH]1	8.2µM*	-7%	-7	-28%	9.2µM*	0%
CCN1CCc2c(sc(-n3cccc3)c2C(C)NC(=O)Nc2cc(Cl)c(OC)cc2OC)C1 (centres undefined)	18µM*	nt	nt	nt	18µM*	nt
CCOC(=O)c1c(C)[nH]c(CCC(=O)Nc2ccccc2OCC)c1C	?	nt	nt	nt	23µM*	nt
Cc1c(C(=O)Nc2cccc(C(F)(F)F)c2)sc2nc[nH]c(=O)c12	16µM*	nt	nt	nt	21µM*	nt
Nc1ccc(S(=O)(=O)c2ccc(N3CCOCC3)c(N)c2)cc1	-23%	-2%	?	nt	21µM*	-20%
O=C(NC1CCCCC1)C1CCCN(S(=O)(=O)c2ccc(F)cc2)C1 (centres undefined)	-19%	-3%	32	11%	?	-7%
COc1cc(-c2nnc(SCC(=O)c3cc(C)n(CC4CCCO4)c3C)o2)cc(OC)c1OC (centres undefined)	21µM*	-2%	45	3%	?	-6%
Cc1ccc2c(C)nc(Nc3nc(CSc4nnnn4-c4ccccc4)cc(=O)[nH]3)nc2c1	5.8µM*	?	-27	1%	6.5µM*	?
CCOC(=O)N1CCN(C(=O)Cc2ccc(Cl)cc2)CC1	0%	3%	3	1%	-12%	0%
CC(NC(=S)Nc1ccc(OC(F)F)c(Cl)c1)C(C)(C)C (centres undefined)	?	?	-96*	-5%	?	?
Cc1ccccc1CNC(=O)C(=O)NCC1OCCCN1S(=O)(=O)c1cccs1 (centres undefined)	3%	21%	9	4%	16%	0%
O=C1Nc2ccccc2Oc2cc(Oc3ccc(Cl)cc3)ccc21	-25%	nt	nt	nt	?	nt
CC1=Nc2ccccc2N=C(NC(=O)c2ccccc2)C1c1ccc(Cl)cc1 (centres undefined)	?	-24%	-58*	3%	21µM*	-12%
COc1cc(C)c2ccccc2n1	-6%	nt	nt	nt	-1%	nt
SMILES	DT40 TDP1 CPT	HT1080NT lethal	IL-1B inflam inh	uPA generation	TDP1 cell noCPT	HT1080 IDH1KD tx
Cc1cc(Nc2ccc([N+](=O)[O-])cc2)c2ccccc2n1	16µM*	?	-80*	23%	18µM*	?
COc1cc(/C=C/C(=O)NC(C)CCc2ccccc2)cc(OC)c1OC (centres undefined)	?	-7%	0	5%	?	-8%
COc1ccc(CCNC(=O)CSc2nnc(-c3ccc(C)cc3)c(-c3ccc(C)cc3)n2)cc1OC	?	nt	nt	nt	16µM*	nt
COc1ccc(CNC(=O)C2CCN(S(=O)(=O)N3CCC4(CC3)OCCO4)CC2)c(OC)c1	?	?	-17	1%	-26%	16µM*
CN(C)c1ccc(C(=O)OCC(=O)NC2CCCCCC2)cc1	-29%	6%	1	0%	?	0%
COc1ccc(CCNC(=O)CCc2cn(Cc3ccccc3Cl)c3ccccc23)c(OC)c1	?	nt	nt	nt	16µM*	nt
COC(=O)c1sc2cccc(F)c2c1S(=O)(=O)NCc1ccc(F)cc1	-24%	nt	nt	nt	5%	nt
O=C(CNC(=O)c1ccc(Br)o1)OCC(=O)c1cccc([N+](=O)[O-])c1	?	7%	19	-1%	?	19%
Cc1cc(NC(=O)c2cc(-c3ccccn3)nc3c(Cl)cccc23)no1	-18%	-8%	17	-14%	-14%	-7%
O=C(NCC1CCCN(C(=O)c2cscn2)C1)c1ccc(-c2ccccc2)cc1 (centres undefined)	-29%	-21%	?	-4%	21µM*	-21%
O=C(O)C[C@H](O)C[C@H](O)/C=C/c1c(C2CC2)nc2ccccc2c1-c1ccc(F)cc1	2.7µM*	nt	nt	nt	1.9µM*	nt
CCOC(=O)c1c(C)oc2c(F)c(F)c(F)c(F)c2c1=O	16µM*	?	-121*	7%	21µM*	?
CSc1ccc(/C=C/c2ccnc3ccccc23)cc1	8%	nt	nt	nt	-5%	nt
CC(NC(=O)C1CCN(Cc2ccc(Oc3ccccc3)cc2)CC1)c1cccc2ccccc12 (centres undefined)	23µM*	?	-24	nt	15µM*	10µM*
CSc1ccc(NC(=O)NN(c2ccccc2)C2CCS(=O)(=O)C2)cc1 (centres undefined)	2%	1%	3	nt	-28%	-9%
CC(=O)c1ccc(S(=O)(=O)N2CCN(c3nn(C)c(=O)n(C)c3=O)CC2)cc1	-17%	-2%	6	13%	1%	-11%

Screens from PubChem.
